Source: PubChem BioAssay (Tox21)
Values joined by “and” are separate entries in the source; they are usually repeats but may differ in a detail not shown here. Equal entries are not always repeated. Records with an inconclusive call do not appear. Active and inactive are the calls of the source. Calls follow the shape of the dose curve; as a rule, active = well fitted curve in the direction sought with a large enough effect in the repeat runs; inconclusive = weak or mixed curves; inactive = no such curve, though single readings can be large; an effect the other way counts as inactive or inconclusive.

test system: not listed separately; assay: qHTS assay to identify small molecule antagonists of the retinoic acid receptor (RAR) signaling pathway (AID 1159552; also: nearly all actives have a fitted effect of over 50% in size); conditions: C3RL4 RARE luciferase reporter, retinol-stimulated, 6 h; series mostly up to 92.4 µM; activity, negative = inhibition: at the top concentration
Outline: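 Luminescence from a RARE luciferase reporter in C3RL4 cells served as read-out. Cells received compounds together with 1 uM final retinol and incubated 6 hr at 37 C before detection reagent was added for 30 min at room temperature.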
% is scaled to controls: 0 for no effect and ±100 for the full control effect; potency is read from the fitted curve at half-maximal effect.

Structure (SMILES)	activity, negative = inhibition	Potency
CC(C)c1ccccc1N	-2.5% (inactive)	
CCCC(=O)OCC(COC(=O)CCC)OC(=O)CCC	20.9% (inactive)	
C[n+]1c2cc(N)ccc2cc2ccc(N)cc21 (tested in a mixture with another compound)		23.7 µM (active)
CCCCCCCC(OC)OC	-0.148% [at 42.5 µM] (inactive)	
CC1CCCCC1	0.646% (inactive)	
CN(C)CCN1CCOCC1	4.19% (inactive)	
O=C1NCCN1CCN1CCC(c2cn(-c3ccc(F)cc3)c3ccc(Cl)cc23)CC1		26.6 µM (active)
O=C=NCc1cccc(CN=C=O)c1	6.56% [at 19 µM] (inactive)	
Nc1ccc2cc3ccc(N)cc3nc2c1		4.33 µM (active) and 16.8 µM (active)
CC(C)=CCCC(C)CCOC(=O)C(C)C (stereo unspecified)	11% (inactive)	
CCOC(=O)C1=C(C)NC(C)=C(C(=O)OCC)C1c1ccccc1/C=C/C(=O)OC(C)(C)C		29.8 µM (active)
N[C@@H](CSSC[C@H](N)C(=O)O)C(=O)O	36.8% [at 0.349 µM] (inactive)	
Brc1ccccn1	-11.9% (inactive)	
CC(C)CCOCCC(C)C	-6.99% (inactive)	
CN(C)CCCN1c2ccccc2Sc2ccc(C(F)(F)F)cc21		29.8 µM (active)
CC(=O)c1ccccc1N	-7.25% (inactive)	
CCOC(=O)CC(C)O (stereo unspecified)	-1.27% (inactive)	
OCCCCl	-11.1% (inactive)	

Structure (SMILES)	activity, negative = inhibition	Potency
O=S(O)O	5.26% [at 19 µM] (inactive)	
CC(O)C#CC(C)O (stereo unspecified)		30.3 µM (active)
COc1cccc(OC)c1O	-8.72% (inactive)	
CCc1c(C(=O)O)c(=O)cnn1-c1ccc(Cl)cc1	0.771% (inactive)	
CC(C)(C)CC(C)(C)c1ccccc1O		27.4 µM (active)
S=C(SSSSSSC(=S)N1CCCCC1)N1CCCCC1	-10.6% [at 19 µM] (inactive)	
C=CC(C)(CCC=C(C)C)OC(=O)/C=C/c1ccccc1 (stereo unspecified)	41.1% (inactive)	
CC1=CCC(=O)O1	-11.8% (inactive)	
CC1(C)COCN1	58.2% (inactive)	
CN1CN(C)CN(C)C1	-14.5% (inactive)	
CO[Si](CCC1CCC2OC2C1)(OC)OC (stereo unspecified)	-6.94% (inactive)	
c1cc[nH]c1	-1.62% (inactive)	
CCCSS/C(CCO)=C(\C)N(C=O)Cc1cnc(C)nc1N		29.8 µM (active)
C[Si](C)O[Si](C)C	8.94% (inactive)	
CNC(=S)NN		43.3 µM (active)
CC1CNCC(C)O1 (stereo unspecified)	13.6% (inactive)	
Cc1cccc(Br)c1	83.8% (inactive)	
COc1nccnc1CC(C)C	-7.68% (inactive)	

test system: not listed separately; assay: qHTS assay to identify small molecule antagonists of the estrogen related receptor (ERR) signaling pathway from Tox21 library - cell viability counter screen (AID 1224834); conditions: ERR reporter cells viability, CellTiter-Fluor, 17.5 h; series mostly up to 92.4 µM; viability change, negative = cytotoxic: at the top concentration; also: nearly all actives have a fitted effect of over 30% in size
Outline: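 ERR reporter cells were plated 6 h before compound addition, then exposed to test compounds in DMSO for 17.5 h at 37 C. Viability was read as CellTiter-Fluor fluorescence after a 30-minute incubation at 37 C.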

Structure (SMILES)	Potency	viability change, negative = cytotoxic
CCOC(=O)C1=C(C)NC(C)=C(C(=O)OCC)C1c1ccccc1/C=C/C(=O)OC(C)(C)C	29.8 µM (active)	
CC1=CCC(=O)O1		-1.23% (inactive)
CNC(=S)NN	15.4 µM (active)	
Cc1cccc(Br)c1		0.25% (inactive)

molecular target: Luciferin 4-monooxygenase (Photinus pyralis) (UniProt P08659); assay: qHTS assay to identify small molecule inhibitors of firefly luciferase (AID 1224835); also: nearly all actives have a fitted effect of over 25% in size; conditions: purified P. pyralis luciferase, luminescence inhibition; series mostly up to 115 µM; activity change, negative = inhibition: at the top concentration
Sequence (P08659 whole entry, looked up): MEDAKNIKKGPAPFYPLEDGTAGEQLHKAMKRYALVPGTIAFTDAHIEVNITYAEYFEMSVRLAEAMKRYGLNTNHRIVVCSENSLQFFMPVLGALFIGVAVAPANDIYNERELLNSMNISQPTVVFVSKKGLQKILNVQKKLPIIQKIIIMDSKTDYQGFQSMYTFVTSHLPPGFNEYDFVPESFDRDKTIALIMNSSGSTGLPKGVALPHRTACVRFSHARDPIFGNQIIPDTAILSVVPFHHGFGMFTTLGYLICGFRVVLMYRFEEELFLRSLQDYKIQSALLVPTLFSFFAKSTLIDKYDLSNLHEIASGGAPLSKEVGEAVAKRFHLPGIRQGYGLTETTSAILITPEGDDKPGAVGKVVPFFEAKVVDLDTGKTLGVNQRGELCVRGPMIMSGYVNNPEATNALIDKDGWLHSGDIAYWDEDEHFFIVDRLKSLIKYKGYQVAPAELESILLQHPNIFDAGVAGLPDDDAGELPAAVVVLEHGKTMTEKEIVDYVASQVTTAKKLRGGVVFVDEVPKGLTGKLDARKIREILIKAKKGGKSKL
Outline: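 Quantitative HTS format; KM concentrations of both substrates. Purified P. pyralis FLuc activity quantified from luminescence images.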

Structure (SMILES)	activity change, negative = inhibition	Potency
CC(C)c1ccccc1N	-0.509% (inactive)	
CCCC(=O)OCC(COC(=O)CCC)OC(=O)CCC	0.441% (inactive)	
C[n+]1c2cc(N)ccc2cc2ccc(N)cc21 (tested in a mixture with another compound)	1.45% [at 52.9 µM] (inactive)	
CCCCCCCC(OC)OC	3.47% [at 52.9 µM] (inactive)	
CC1CCCCC1	2.51% (inactive)	
CN(C)CCN1CCOCC1	1.2% (inactive)	
O=C1NCCN1CCN1CCC(c2cn(-c3ccc(F)cc3)c3ccc(Cl)cc23)CC1	-0.702% [at 52.9 µM] (inactive)	
O=C=NCc1cccc(CN=C=O)c1	3.61% [at 23.6 µM] (inactive)	
Nc1ccc2cc3ccc(N)cc3nc2c1		inactive
CC(C)=CCCC(C)CCOC(=O)C(C)C (stereo unspecified)	-1.82% (inactive)	
CCOC(=O)C1=C(C)NC(C)=C(C(=O)OCC)C1c1ccccc1/C=C/C(=O)OC(C)(C)C	5.56% [at 52.9 µM] (inactive)	
N[C@@H](CSSC[C@H](N)C(=O)O)C(=O)O	-0.457% [at 0.435 µM] (inactive)	
Brc1ccccn1	0.0202% (inactive)	
CC(C)CCOCCC(C)C	-1.68% (inactive)	
CN(C)CCCN1c2ccccc2Sc2ccc(C(F)(F)F)cc21	-0.0021% [at 52.9 µM] (inactive)	
CC(=O)c1ccccc1N	-7.16% (inactive)	
CCOC(=O)CC(C)O (stereo unspecified)	0.907% (inactive)	
OCCCCl	1.44% (inactive)	

Structure (SMILES)	activity change, negative = inhibition	Potency
O=S(O)O	-0.0072% [at 23.6 µM] (inactive)	
CC(O)C#CC(C)O (stereo unspecified)	0.0773% (inactive)	
COc1cccc(OC)c1O	-0.0355% (inactive)	
CCc1c(C(=O)O)c(=O)cnn1-c1ccc(Cl)cc1	-3.95% (inactive)	
CC(C)(C)CC(C)(C)c1ccccc1O	0.286% (inactive)	
S=C(SSSSSSC(=S)N1CCCCC1)N1CCCCC1		6.22 µM (active)
C=CC(C)(CCC=C(C)C)OC(=O)/C=C/c1ccccc1 (stereo unspecified)	-4.13% (inactive)	
CC1=CCC(=O)O1	7.75% (inactive)	
CC1(C)COCN1	0.506% (inactive)	
CN1CN(C)CN(C)C1	3.72% (inactive)	
CO[Si](CCC1CCC2OC2C1)(OC)OC (stereo unspecified)	0.0596% (inactive)	
c1cc[nH]c1	2.7% (inactive)	
CCCSS/C(CCO)=C(\C)N(C=O)Cc1cnc(C)nc1N	-4.07% [at 52.9 µM] (inactive)	
C[Si](C)O[Si](C)C	-0.562% (inactive)	
CNC(=S)NN	-6.38% (inactive)	
CC1CNCC(C)O1 (stereo unspecified)	-0.247% (inactive)	
Cc1cccc(Br)c1	0.726% (inactive)	
COc1nccnc1CC(C)C	0.892% (inactive)	
